In the library only some 5.2% were active in any assay of this set; here they are far more common.
VDR inh = vitamin D3 receptor (human) inhibition. P11473. VDR-SRC2-3 peptide fluorescence polarization, 2 h. Potency, µM, for inactives: max response, negative = inhibition, most hits filed as inhibitors. 0.93% of 400,000 active; further: potency means the concentration at half of the fitted maximal effect
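The screen uses fluorescence polarization to detect compounds that interfere with recruitment of the SRC2-3 coactivator peptide to VDR; plates are read after 2 h at room temperature.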
IDH1 R132H inh = inhibitors of human mutant IDH1 R132H. O75874. IDH1-R132H enzyme, NADPH consumption, diaphorase/resazurin fluorescence. Potency, µM (top dose mostly 76.6 µM), inactives show at the top dose activity change, negative = inhibition, actives largely listed as inhibitors. 0.093% of 390,000 active; further: potency means the concentration at half of the fitted maximal effect; nearly all actives have a fitted effect of over 65% in size
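IDH1-R132H (0.5 ug/mL) preincubated 30 min with compound, then NADPH (0.016 mM) and alpha-KG (2 mM) added; 80 min at RT, pH 7.5. Remaining NADPH coupled via diaphorase/resazurin to fluorescence (540/590 nm); concentration-response curves normalized to no-enzyme control.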
PLK1 PBD inh = inhibitors of human PLK1 polo-box domain binding; Plk1 PBD binding of FITC phosphopeptide, fluorescence polarization; Potency, µM, for inactives: max response, negative = inhibition, usual class: inhibitors; 2.8% of 360,000 active; further: potency means the concentration at half of the fitted maximal effect; series mostly up to about 57 µM; nearly all actives have a fitted effect of over 65% in size
Target sequence (P53350 whole entry, looked up, the tested form may be a part): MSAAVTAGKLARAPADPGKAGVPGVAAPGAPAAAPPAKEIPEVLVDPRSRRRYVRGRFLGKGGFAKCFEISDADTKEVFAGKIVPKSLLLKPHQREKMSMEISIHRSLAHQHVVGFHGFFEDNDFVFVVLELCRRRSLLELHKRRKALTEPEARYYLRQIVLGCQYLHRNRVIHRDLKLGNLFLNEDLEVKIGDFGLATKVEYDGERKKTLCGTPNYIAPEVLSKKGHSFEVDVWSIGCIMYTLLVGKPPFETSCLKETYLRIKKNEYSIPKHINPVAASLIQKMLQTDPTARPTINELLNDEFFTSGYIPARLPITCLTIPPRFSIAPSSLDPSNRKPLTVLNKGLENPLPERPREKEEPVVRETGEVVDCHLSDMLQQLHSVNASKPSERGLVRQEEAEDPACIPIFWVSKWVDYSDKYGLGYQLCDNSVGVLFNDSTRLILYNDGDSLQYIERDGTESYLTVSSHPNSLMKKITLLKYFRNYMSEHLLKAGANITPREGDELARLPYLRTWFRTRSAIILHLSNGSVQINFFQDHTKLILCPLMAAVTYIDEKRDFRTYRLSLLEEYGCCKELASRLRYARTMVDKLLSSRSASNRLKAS
TrxR1 substrate = rat thioredoxin reductase 1 substrate activity. O89049. purified TrxR1 substrate turnover, NADPH consumption readout. 0.01% of 390,000 active. Potency, µM (series often up to 114 µM), without a hit: at the top dose activity change, negative = substrate turnover; further: potency means the concentration at half of the fitted maximal effect; nearly all actives have a fitted effect of over 50% in size
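Rat TrxR1, dispensed at 90 nM, was prereduced with 400 uM NADPH (final) for 5 min at ~22 deg C, then incubated with compound 15 min before 400 uM selenite. A first-read NADPH fluorescence drop versus no-compound background flagged substrates.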
Sfp PPTase inh = Sfp phosphopantetheinyl transferase inhibition; Q9F4F7; Biochemical Sfp PPTase activity, qHTS; Potency, µM, without a hit: largest response in the series, negative = inhibition, hits mostly inhibitors; 3.5% of 310,000 active;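 further: the enzyme is Sfp with the accession as filed and its product quenches rhodamine fluorescence; potency means the concentration at half of the fitted maximal effect; 0% = enzyme reaction without inhibitor and -100% = no enzyme wells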
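Step 1, compound plus 15 nM Sfp-PPTase, 15 min, room temperature. Step 2, add rhodamine-CoA (5 uM) and BHQ-2-YbbR (12.5 uM). Step 3, read 525/598 nm fluorescence at 0 and 30 min.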
TrxR1 inh = inhibitors of rat thioredoxin reductase 1; Potency, µM (highest dose often 114 µM), inactives show at the highest dose activity change, negative = inhibition, hits mostly inhibitors; 1% of 390,000 active; recombinant rTrxR1, NADPH fluorescence consumption, selenite substrate; O89049; further: potency means the concentration at half of the fitted maximal effect; nearly all actives have a fitted effect of over 65% in size
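Rat TrxR1 (90 nM in the dispensed reagent) was pre-reduced with 400 uM NADPH for 5 min at room temperature, then incubated with compound for 15 min. After 400 uM selenite was added, NADPH fluorescence (Ex 340/Em 450 nm) was followed for 8 min.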
Sfp PPTase conf = confirmation of Bacillus subtilis Sfp PPTase inhibitors. AID 2701. Sfp PPTase enzymatic assay, qHTS titration. shares compounds with Sfp PPTase inh. 79% of 380 active. Potency, µM (series often up to 114 µM), without a hit: at the highest dose activity change, negative = inhibition, actives largely listed as inhibitors;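 further: potency means the concentration at half of the fitted maximal effect; plate controls were uninhibited Sfp reaction for no effect and no enzyme control for full effect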
Sfp PPTase gel = Blocks Sfp PPTase activity, gel read-out. shares compounds with Sfp PPTase inh. purified Sfp, gel-based phosphopantetheinylation read-out. Potency, µM, hits mostly inhibitors. 20% of 210 active;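 active means potency below 100 µM; inconclusive means dose-dependent response but potency above 100 µM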;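 further: band intensities scaled against SCH202676 control wells before curve fitting; potency is an IC50 for inhibitors of Sfp transfer activity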
The depositor's hits bear a star; i = inactive; ? = inconclusive; · = not tested or not shown; ! = repeats disagree; [ ] = dose if it differs, or a comment. Unless noted, the call rests on the fitted dose curve; in most records, active means well fitted curve in the direction sought with a large enough effect; inconclusive means small, poorly fitted or top-dose-only effect, or another doubt; inactive means no such curve, though single readings can be large; an effect the other way counts as inactive or inconclusive. Unless noted, on the % scale 0 is the no-effect control and ±100 the full control effect.

SMILES	VDR inh	IDH1 R132H inh	PLK1 PBD inh	TrxR1 substrate	Sfp PPTase inh	TrxR1 inh	Sfp PPTase conf	Sfp PPTase gel
Cc1ccc(-n2c(CCC(=O)O)ccc2-c2cccs2)cc1	?	4%	-17%	8%	14µM*	?	24µM*	·
CCN(CC)c1ccc(NC(=O)CN2C(=O)c3cccnc3Oc3ccccc32)c(C)c1	10%	0%	·	-3%	·	-5%	·	·
CC(C)(C)Cc1nnc(NC(=O)CSc2ccccc2)s1	28µM*	-4%	5.3µM*	0%	14µM*	2%	7.4µM*	·
CC(=O)Nc1ccc2c(c1)C(=O)c1ccccc1C2=O	-8%	3%	-7%	5%[57.1 µM]	-9%	12%[57.1 µM]	·	·
N#CC(c1nc2ccccc2nc1N1CCCC1)S(=O)(=O)c1ccccc1 (stereo not drawn)	5%	-5%	-24%	22%	-26%	-19%	·	·
COC(=O)c1cccc(-n2c(CCC(=O)O)ccc2-c2cccs2)c1	-13%	-3%	?	2%	4µM*	?	21µM*	?
Clc1ccc(-c2nn3c(C4COc5ccccc5O4)nnc3s2)cc1 (stereo not drawn)	79µM*	10%	21µM*	-8%	14µM*	-20%	33µM*	·
O=c1ccn(C2OC(COP(=O)(O)OC3C(CO)OC(n4ccc(=O)[nH]c4=O)C3O)C(O)C2O)c(=O)[nH]1 (stereo not drawn)	-4%	·	·	·	6%	·	·	·
O=C(O)Cc1sc(Nc2ccccc2)nc1-c1ccc(Cl)cc1	4%	23%	21µM*	0%[57.1 µM]	?	3%[57.1 µM]	·	·
Cc1ccccc1Nc1cc(C(=O)NC2CCCC2)c2ccccc2n1	-17%	-6%	·	7%	·	9%	·	·
COC(=O)c1c(N2C(=O)CC(Sc3ccccc3C(=O)O)C2=O)sc2c1CCCC2 (stereo not drawn)	-4%	-4%	24µM*	3%	1.6µM*	79µM*	33µM*	·
C=CCC(=O)NC1CCCc2c1cnn2-c1cc(F)cc(F)c1 (stereo not drawn)	28%	-5%	-6%	9%	0%	24%	·	·
CC(C)(C)OC(=O)N(CCc1ccccc1)Cc1cccc(OCc2cccc(NC(=O)C3CCCC3)c2)c1	2%	-7%	-7%	-5%	·	13%	·	·
N#C/C(=C/c1ccc(N2CCCCCC2)o1)c1cccc(F)c1	45µM*	4%	-10%	-5%	0.56µM*	?	21µM*	?
C[C@@H](NCCCc1cccc(C(F)(F)F)c1)c1cccc2ccccc12	2%	·	·	-3%	79µM*	15%	24µM*	·
CC(C)Sc1nsc2nc(=O)c(/C=C3\C=Nc4ccccc43)c(N)n12	5%	6%	27µM*	-1%	10%	23%	·	·
COc1cccc(C(=O)N2CCN(Cc3ccccn3)CC2)c1	-12%	-10%	0%	1%	45µM*	24%	·	·
CCc1ccc(/C=C(/C#N)C(N)=S)s1	12%	5%	-18%	-5%[57.1 µM]	-9%	-3%[57.1 µM]	·	·
O=C(NCc1ccco1)c1csc2c1CCCCC2	0%	-10%	-7%	5%	9%	3%	?	i
NCCc1c(-c2ccccc2)n(-c2ccccc2)c2ccccc12	5%	2%	-13%	1%[57.1 µM]	16µM*	6%[57.1 µM]	42µM*	i
CC(C)CCCC(C)CCCC(C)CCCC(C)C(=O)O (stereo not drawn)	?	·	·	·	-15%	·	·	·
Cc1ccc(NC(=S)NC(=O)c2sc3ccccc3c2Cl)c(C(=O)O)c1	·	·	·	·	16µM*	·	53µM*	·
CC1=C(C(=O)Nc2ccccc2C)C(c2cccs2)n2nc(SCc3ccccc3)nc2N1 (stereo not drawn)	2%	15%	·	-2%	·	10%	·	·
CCC1OC(=O)C(C)[C@@H](O[C@H]2C[C@@](C)(OC)C(O)C(C)O2)C(C)[C@@H](O[C@@H]2OC(C)CC(N(C)C)C2O)[C@@](C)(O)CC(C)C2NC(COCCOC)O[C@H](C2C)[C@@]1(C)O (stereo partly drawn)	0%	·	·	·	6%	·	·	·
Cc1nc(N)sc1-c1csc(Nc2ccccn2)n1	-2%	-2%	?	8%[57.1 µM]	56µM*	-7%[57.1 µM]	·	·
SMILES	VDR inh	IDH1 R132H inh	PLK1 PBD inh	TrxR1 substrate	Sfp PPTase inh	TrxR1 inh	Sfp PPTase conf	Sfp PPTase gel
COc1cc(NCc2ccc3nc(N)nc(N)c3c2C)cc(OC)c1OC	25µM*	·	·	·	32µM*	·	37µM*	·
O=C(Cc1ccccc1Nc1c(Cl)cccc1Cl)OCO/N=[N+](\[O-])N1CCCC1	?	·	·	-4%	22µM*	-24%	26µM*	?
CC(C)N(C(=O)Nc1ccc2nsnc2c1)C(C)C	14µM*	13%	13µM*	0%	4.5µM*	-1%	24µM*	i
NC(CO)C(=O)NNCc1ccc(O)c(O)c1O (stereo not drawn)	45µM*!	-12%	6.7µM*	12%[57.1 µM]	6.3µM*!	6µM*	11µM*	·
O=C(Nc1ccccc1)Oc1ccc[nH]c1=O	-10%	8%	15µM*	0%	6.3µM*	?	21µM*	i
Cc1ccc(C)c(Cn2cc(CCC(=O)NC3CCCCC3)c3ccccc32)c1	-2%	0%	·	-4%	·	8%	·	·
O=S(=O)(c1ccc2nc(COc3ccc(Cl)cc3Cl)[nH]c2c1)N1CCOCC1	25%	3%	-7%	-6%	-6%	-3%	·	·
O=C(/C=C/c1ccncc1)c1ccc(NC(=O)c2ccccc2F)cc1	32µM*	1%	-7%	-3%	5.6µM*	-17%	53µM*	·
CC(C)c1ccc(/C=C2\C=Cc3ccccc32)cc1	·	·	·	-6%	·	?	·	·
CCOc1ccccc1NC(=O)CC1SC(=N)N(c2ccccc2)C1=O (stereo not drawn)	·	·	·	·	-5%	·	·	·
CC(=O)N=c1sc(S(N)(=O)=O)nn1C	-8%	7%	-13%	5%	25µM*!	2%	47µM*	i
Cc1ccc(N2/C(=N/c3nc(C)cc(C)n3)NC(=O)CC2C(=O)O)cc1 (stereo not drawn)	-4%	2%	-1%	11%	13%	27%	·	·
O=C(Nc1ccc(F)cc1)C1=CC(=O)N2CCN=C2S1	·	·	·	·	0.56µM*	·	12µM*	·
CCOC(=O)C(Cc1ccc(O)cc1)NC(=O)c1cc2c(cn1)[nH]c1ccccc12 (stereo not drawn)	·	·	-14%	·	·	·	·	·
C[C@H](CO)N1C[C@H](C)[C@@H](CN(C)CC2CCOCC2)Oc2cc(C#Cc3ccccc3F)ccc2S1(=O)=O	·	?	-11%	·	·	·	·	·
CC[N+](CC)(CC)c1ccc(/C=C/c2ccc3ccccc3n2)cc1	·	·	·	-2%	·	-9%	·	·
Cc1cccc(N2CCN(C(C(=O)NCc3ccccc3)c3ccc(C(F)(F)F)cc3)CC2)c1C (stereo not drawn)	·	·	-15%	·	·	·	·	·

Screens from PubChem BioAssay.
